Experimental findings from PMC4336329 (PLoS ONE, 2015) are described below.

The campaign covered roughly 310,000 compounds. About 14,000 (4.5%) showed an effect of 50% or more. The effect is printed as a negative number. Many of the other results were omitted from the sample, so strong results are more common in it than they were.
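Also: peak tail current of the secondary pulse compared with the same well before compound.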

The assay deals with human ether-à-go-go-related gene (hERG) potassium channel (human, UniProt Q12809). Put plainly: primary screen, population patch clamp on CHO cells stably expressing hERG; higher = less effect of the substance.
Chain of human ether-à-go-go-related gene (hERG) potassium channel (Q12809 whole entry, looked up): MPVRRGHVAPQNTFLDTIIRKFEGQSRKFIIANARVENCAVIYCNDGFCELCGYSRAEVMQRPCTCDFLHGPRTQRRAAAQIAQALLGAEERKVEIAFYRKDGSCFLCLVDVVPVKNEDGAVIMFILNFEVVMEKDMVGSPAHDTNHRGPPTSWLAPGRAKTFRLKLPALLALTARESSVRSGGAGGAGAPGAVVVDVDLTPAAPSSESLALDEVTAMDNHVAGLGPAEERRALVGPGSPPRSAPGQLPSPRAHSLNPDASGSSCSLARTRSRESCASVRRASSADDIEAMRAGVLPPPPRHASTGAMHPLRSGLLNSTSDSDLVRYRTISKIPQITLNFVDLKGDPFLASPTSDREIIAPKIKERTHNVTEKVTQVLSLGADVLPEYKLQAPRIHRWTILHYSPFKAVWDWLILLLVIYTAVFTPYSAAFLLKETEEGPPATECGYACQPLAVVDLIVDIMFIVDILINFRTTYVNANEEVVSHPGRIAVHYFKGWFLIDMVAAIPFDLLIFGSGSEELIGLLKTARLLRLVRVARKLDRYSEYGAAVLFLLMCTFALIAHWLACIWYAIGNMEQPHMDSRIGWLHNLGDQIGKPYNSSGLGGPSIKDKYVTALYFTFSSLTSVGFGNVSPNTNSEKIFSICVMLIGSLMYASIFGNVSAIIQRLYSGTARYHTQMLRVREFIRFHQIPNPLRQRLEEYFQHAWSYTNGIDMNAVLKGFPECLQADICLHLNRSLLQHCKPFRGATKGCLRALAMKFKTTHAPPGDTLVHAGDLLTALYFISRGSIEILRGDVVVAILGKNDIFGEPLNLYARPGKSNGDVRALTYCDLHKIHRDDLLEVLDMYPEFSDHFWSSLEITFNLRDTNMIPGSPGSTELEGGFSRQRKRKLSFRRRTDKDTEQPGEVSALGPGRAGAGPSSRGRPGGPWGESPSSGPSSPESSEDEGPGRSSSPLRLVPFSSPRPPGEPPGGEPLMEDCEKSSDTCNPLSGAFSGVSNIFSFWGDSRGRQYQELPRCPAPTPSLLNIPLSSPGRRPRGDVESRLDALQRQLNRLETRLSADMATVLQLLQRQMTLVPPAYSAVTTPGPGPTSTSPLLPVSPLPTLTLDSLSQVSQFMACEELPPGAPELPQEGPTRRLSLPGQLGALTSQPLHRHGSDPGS
For the molecule `O=c1cc(-c2ccc([N+](=O)[O-])cc2)c2cc3c(cc2[nH]1)OCCO3`, the “hERG current change (%, negative = inhibition) at 10uM” value is -12%. For `CCN(CC(=O)Nc1ccc(NC(C)=O)cc1)C(=O)C1CCCC1`, the “hERG current change (%, negative = inhibition) at 10uM” value is -13.9%. The figure for `Cc1ccc(S(=O)(=O)N(CC(=O)N2CCC(C)CC2)c2cccc(C)c2)cc1` is -55.1%. Turning to `CCOc1cccc2sc(N(CCN(C)C)C(=O)/C=C/c3cccs3)nc12.Cl`, the “hERG current change (%, negative = inhibition) at 10uM” value is -40.7%.

Take `COc1ccc(C2=NOC(Cn3nc(C(=O)NCc4ccco4)cc3-c3ccccc3)C2)cc1` (centres unmarked): the “hERG current change (%, negative = inhibition) at 10uM” value is given as -68.2%. On to `Brc1cccc(OCCCN2CCCCCC2)c1.O=C(O)C(=O)O`, for which the “hERG current change (%, negative = inhibition) at 10uM” value is given as -70%.

Take `CC(C)C(=O)c1cn(Cc2ccc(C#N)cc2)c2ccccc12`: the “hERG current change (%, negative = inhibition) at 10uM” value was -75.6%. The figure for `Cc1cc(=O)n2c3ccccc3n(C)c2n1` is 9.7%; for `Cc1ccc(OCC(=O)NNC(=O)CCc2ccccc2)c(Br)c1` it is 10%; for `COc1ccc(CN2C(=O)NC3(CCCc4ccccc43)C2=O)cc1F` (centres unmarked) it is -14.4%.

As to `O=C(c1cc2ccccc2oc1=O)N1CCN(c2ncccn2)CC1`, the “hERG current change (%, negative = inhibition) at 10uM” value came to 8.16%. The figure for `CC1Cc2nc(SCC(=O)N3CCCC3)n(C)c(=O)c2S1` (centres unmarked) is -7.79%; for `CC1CCc2c(sc(NC(=O)c3ccccc3C(=O)O)c2C#N)C1` (centres unmarked) it is -0.906%; for `O=C(O)CCC(=O)N(Cc1cccs1)Cc1cccs1` it is -2.07%. With `O=C(COc1ccc(Br)cc1CNCCCN1CCOCC1)Nc1ccccc1`, the “hERG current change (%, negative = inhibition) at 10uM” value is given as -47.8%.

Regarding `Cn1c(CC(=O)Nc2ccccc2Cl)nnc1SCC(=O)NC1=NCCS1`, the “hERG current change (%, negative = inhibition) at 10uM” value is on record as 14.7%. As for `CC(=O)NC(Cc1cccc(F)c1)C(=O)NC1CCN(C(=O)c2ccc(C)cc2)CC1` (centres unmarked), the “hERG current change (%, negative = inhibition) at 10uM” value is listed as 33%. With `O=C(NCCC1=CCCCC1)C1CCN(S(=O)(=O)c2cccs2)CC1`, the “hERG current change (%, negative = inhibition) at 10uM” value is recorded as -29.2%. On to `Cc1cc(-c2ccco2)n(CC(=O)NCc2ccco2)n1`, for which the “hERG current change (%, negative = inhibition) at 10uM” value amounted to 8.48%. The figure for `COc1ccc(NC(=S)N2CCC(C(=O)c3ccc(C)cc3)CC2)cc1` is -21.9%. The figure for `C/C=C/c1ccccc1OCc1ccc(C(=O)O)o1` is 20%; for `O=C(O)CCCNC(=O)/C(=C\c1ccccc1F)NC(=O)c1ccccc1` it is 13.4%; for `N#Cc1ccc(OCC(=O)NCC2(N3CCCCC3)CCCCC2)cc1` it is -78.2%. The figure for `OCC1(CCOc2ccccc2)CCN(Cc2ccc3cccc(F)c3n2)CC1` is -83%; for `Cc1cccn2c(=O)c3cc(C(=O)NCCN4CCOCC4)n(C)c3nc12` it is -3.18%; for `CCCCn1c(=O)[nH]c(=O)c2c1nc(-c1ccccc1F)n2Cc1ccccc1OC` it is 11.5%. `O=C(Nc1ccccc1N1CCCC1)c1cc(Cl)ccc1Cl`: the “hERG current change (%, negative = inhibition) at 10uM” value is recorded as -2.72%. With `Cc1c(Cl)cccc1N1C(=O)C2ON(c3ccccc3)C(c3cccnc3)C2C1=O` (centres unmarked), the “hERG current change (%, negative = inhibition) at 10uM” value worked out at 4.12%.

As for `COc1ccc(C2Nc3ccccc3C(=O)N2NS(=O)(=O)c2ccc(C)cc2)c(OC)c1` (centres unmarked), the “hERG current change (%, negative = inhibition) at 10uM” value was determined as 3.22%.

For `O=C(Nc1c2c(nn1-c1ccccc1)CS(=O)(=O)C2)c1ccccc1C(F)(F)F`, the “hERG current change (%, negative = inhibition) at 10uM” value worked out at 14.3%. As for `COc1cccc(CNC(=O)Nc2cccs2)c1`, the “hERG current change (%, negative = inhibition) at 10uM” value is reported as 11%. As for `COc1ccccc1C(=O)Nc1ccnn1C1CCN(C/C=C/c2ccc(F)cc2)CC1`, the “hERG current change (%, negative = inhibition) at 10uM” value is -76.6%.

For `CSc1ccc(C(=O)C2CCCN(Cc3cccnc3)C2)cc1` (centres unmarked), the “hERG current change (%, negative = inhibition) at 10uM” value is listed as -53%. `N#CCCN(Cc1cccnc1)C(=O)Nc1cccc(Cl)c1`: the “hERG current change (%, negative = inhibition) at 10uM” value is -10.9%. For the molecule `CC(=O)N1CCN(CCN=CC2=C(O)CC(c3cccs3)CC2=O)CC1` (centres unmarked), the “hERG current change (%, negative = inhibition) at 10uM” value came to 8.53%. As for `O=[N+]([O-])c1ccc(Sc2ncc3ccccn23)nc1`, the “hERG current change (%, negative = inhibition) at 10uM” value is -51.6%. Regarding `CCn1cc(C(=O)NCc2ccco2)c(=O)c2ccc(C)nc21`, the “hERG current change (%, negative = inhibition) at 10uM” value is recorded as 16.9%.

Take `CCCS(=O)(=O)N1CCC(C(=O)NCCc2ccccc2)CC1`: the “hERG current change (%, negative = inhibition) at 10uM” value was 1.42%. The figure for `O=C(CSc1ncccn1)NCc1ccccc1Cl` is -2.63%; for `O=S(=O)(NC1CCCCCC1)c1cccc2cccnc12` it is 5.29%; for `COc1cccc(-c2nn(-c3ccc(C)cc3)cc2C(=O)N(C)CC(=O)Nc2cccc(F)c2)c1` it is 0.34%. The figure for `CC1(O)N(Cc2ccccc2)C(=O)OC12CCCCC2` (centres unmarked) is 9.89%; for `O=C(O)c1ccc(NS(=O)(=O)c2ccc3c(c2)C(=O)c2ccccc2C3=O)cc1` it is 18.5%; for `CCCNC(=O)c1cn(CC)c2cc(N3CCN(C(=O)c4ccco4)CC3)c(F)cc2c1=O` it is -67%.

Regarding `CC(=O)Nc1ccc(SCC(=O)Nc2oc(C)c3c(C)n[nH]c(=O)c23)cc1`, the “hERG current change (%, negative = inhibition) at 10uM” value was 8.72%. Take `O=C(CN1CCC(c2nc3ccccc3s2)CC1)NCc1cccs1`: the “hERG current change (%, negative = inhibition) at 10uM” value is listed as -37.2%. Regarding `O=C(NC1CCCCC1)N1CCC(c2nc3ccc(Cl)cc3[nH]2)CC1`, the “hERG current change (%, negative = inhibition) at 10uM” value is listed as -34.3%. The figure for `Cc1cc(N2CCCC2)nc2ccc(NC(=S)NCCCN3CCC(C)CC3)cc12` is -29.6%. The figure for `Cc1ccc(/C=C/c2nnc(-c3ccc(C)cc3)o2)cc1` is 11.3%; for `Cc1cc2nc3n(c2cc1C)CC1CC(C(=O)NCc2ccccc2)N(C)C31` (centres unmarked) it is -31.4%; for `CN1CC(C(=O)c2ccc(Cl)cc2)C(c2ccc(N(C)C)cc2)C1` (centres unmarked) it is -57.9%. The figure for `CC(C)(C)C(=O)N1CCN(c2ccc([N+](=O)[O-])cc2-n2cccc2)CC1` is -26.3%. As to `O=C(NCC1CCCO1)c1nc2c(nnn2Cc2ccccc2Cl)c(=O)[nH]1` (centres unmarked), the “hERG current change (%, negative = inhibition) at 10uM” value is -0.506%. In the case of `Cc1cc(=O)cc(C)n1-c1ccc(Br)cc1`, the “hERG current change (%, negative = inhibition) at 10uM” value is listed as 12.1%. The figure for `COc1ccc(C(C)=O)cc1CN1CC=C(c2ccccc2)CC1` is -17%. The figure for `CC(C)CN(C(=O)CSc1nnnn1C)C1CCS(=O)(=O)C1` (centres unmarked) is 26%. The figure for `CCCN(CC#CC(O)(c1ccccc1)c1cccnc1)CCC` (centres unmarked) is -37.3%; for `O=C(CSc1nc(C2CCCCC2)nc2ccccc12)N1CCCC1` it is -12.6%; for `COc1ccccc1NC(=O)C(=O)NCc1ccncc1` it is -5.14%. On to `CCN1CCN(CC(=O)c2c(C)n(Cc3ccccc3)c3ccc(OC)cc23)CC1`, for which the “hERG current change (%, negative = inhibition) at 10uM” value is -41.3%. Turning to `COc1ccc(CNC(=O)c2ccc(CS(=O)Cc3ccc(Cl)cc3)o2)cc1` (centres unmarked), the “hERG current change (%, negative = inhibition) at 10uM” value is on record as -84.6%. On to `O=C(NCc1ccco1)c1ccccc1NC(=O)C1CC(=O)N(c2ccc(Cl)cc2)C1` (centres unmarked), for which the “hERG current change (%, negative = inhibition) at 10uM” value is reported as -78.4%. The figure for `CCOC(=O)N1CCN(C(=O)COc2ccc3oc4c(c3c2)CCCC4)CC1` is -50.6%; for `Cc1c(C(=O)O)oc2ccc(S(=O)(=O)NCCC3=CCCCC3)cc12` it is 0.629%; for `Cc1cc(NC(=O)c2ccc(N(C)S(=O)(=O)c3ccccc3)cc2)no1` it is -11.5%.

For `CC(=O)c1ccc(Nc2nc(C)cc(C)n2)cc1`, the “hERG current change (%, negative = inhibition) at 10uM” value was 4.62%. The figure for `CN(C(=O)CSC1=Nc2ccccc2C2=NC(c3ccccc3)C(=O)N12)C1CCCCC1` (centres unmarked) is -73%. Consider `O=C(c1cccc([N+](=O)[O-])c1)c1ccc2c(c1)C(=O)NC2=O`, for which the “hERG current change (%, negative = inhibition) at 10uM” value came to -11.5%. The figure for `O=C(Nc1ccc(Cl)cc1)N(Cc1cccs1)Cc1cccs1` is 0.899%; for `COc1cc(C(=O)Nc2c(C(=O)N3CCOCC3)oc3ccccc23)cc(OC)c1OC` it is -10%; for `Cc1ccc(-c2c[n+](CC(=O)Nc3ccccc3)c3n2CCC3)cc1.[Cl-]` it is -27.8%. With `COc1ccc(CC(=O)NC2CC(C)(C)NC(C)(C)C2)cc1OC.Cl`, the “hERG current change (%, negative = inhibition) at 10uM” value is 16.9%. The figure for `CCOc1ccc2[nH]c(=O)c(CN(CC3CCCN3CC)C(=O)NCc3ccccc3)cc2c1` (centres unmarked) is -63.2%; for `COc1ccc(Nc2nc(Nc3ccc(OC)cc3)nc(-n3[nH]c(=O)c(C)c3C)n2)cc1` it is -10.1%; for `O=C(NC(CC(=O)N1CCN(c2ccccc2)CC1)c1ccccc1)c1ccccc1Cl` (centres unmarked) it is -46.8%. The figure for `CN1CCN(C(=O)C2=C[C@@H](c3coc4ccccc4c3=O)C[C@@H](OCc3ccc(CO)cc3)O2)CC1` is -22.5%; for `OC(CN1CCN(C(c2ccccc2)c2ccccc2)CC1)c1ccc(Br)cc1` (centres unmarked) it is -28.8%; for `CCOC(=O)C1CCCN(c2c(Nc3ccc(C)c(C)c3)c(=O)c2=O)C1` (centres unmarked) it is -25.1%. The figure for `Cc1ccc(OCC(=O)Nc2ccc(CN3CCOCC3)cc2)cc1C` is -39.3%; for `Cc1cc(NC(=O)c2ccccc2)n(-c2ccccc2)n1` it is 30.8%; for `O=C(CSc1nc2nn(-c3ccccc3)c(=O)c-2c2n1CCCCC2)Nc1ccc(F)cc1F` it is -63.2%. `CC1CN(CCOc2ccc([N+](=O)[O-])cc2)CC(C)O1.O=C(O)C(=O)O` (centres unmarked): the “hERG current change (%, negative = inhibition) at 10uM” value is given as -46.2%.

For `Cc1[nH]n(-c2ccc([N+](=O)[O-])cc2)c(=O)c1C=NCCN1CCN(C(=O)C(C)C)CC1`, the “hERG current change (%, negative = inhibition) at 10uM” value is recorded as -64.2%. The figure for `CC(Oc1cccc2c1OC(C)(C)C2)C(=O)O` (centres unmarked) is -5.47%; for `CCn1c(SCC(=O)NCc2ccccc2)nc2ccccc2c1=O` it is -11.6%. The figure for `COc1ccc(Nc2ncnc3c2cnn3Cc2ccccc2)cc1` is -18.1%; for `O=C(COC(=O)c1cn(-c2ccccc2)nc1-c1cccnc1)NC1CC1` it is -0.964%; for `COc1ccccc1/C=C(\C#N)C(=O)c1cccn1C` it is 5.95%. The figure for `O=C(N/N=C/c1ccc[nH]1)c1ccncc1` is 20.2%; for `O=C(C1CCCN(Cc2nc(-c3ccc(Cl)cc3)no2)C1)N1CCOCC1` (centres unmarked) it is 1.39%. As to `NS(=O)(=O)c1cc2c(cc1Cl)NC(C(Cl)Cl)NS2(=O)=O` (centres unmarked), the “hERG current change (%, negative = inhibition) at 10uM” value is given as 20.2%. As for `O=C(CCn1c(=O)[nH]c2ccccc2c1=O)Nc1ccccc1`, the “hERG current change (%, negative = inhibition) at 10uM” value is 16.4%.

On to `CC(C)C(OC(=O)c1nsc(Cl)c1Cl)C(=O)NC1CCCCC1` (centres unmarked), for which the “hERG current change (%, negative = inhibition) at 10uM” value is on record as -17.7%. The figure for `Cc1ccc(-n2c(SCC(=O)NCc3ccco3)nnc2-c2cccnc2)cc1` is -60.8%.

For `COc1ccc(NC(=O)N2CCCC2)cc1OC`, the “hERG current change (%, negative = inhibition) at 10uM” value was -10.2%.
